The source of these data is PubChem BioAssay AID720568 (Broad Institute, 2013).

Measured potencies and affinities stand elsewhere. Calls of active or inactive are those of the source. How the calls were made is not given here.

The nature of the assay: toxicity toward HepG2 hepatoma cells – cell-based, dry powder samples, cytotoxicity control, dose response (AID 720568). The conditions noted are these: plate reader; series mostly up to 15 µM.
With `CC(=O)c1cccc(NC(=O)CSc2ncc(C(=O)Nc3ccccc3)c(=O)n2C)c1`, the outcome was inactive.

As to `CCCOC(=O)c1[nH]c2c(c1C)C(=O)CC(c1cccs1)C2` (stereo not drawn), the result was inactive. With `CCCCOc1ccccc1C1CC(=O)NC2=C1C(=O)CCC2` (stereo not drawn) the entry was “inactive”; with `CCOC(=O)c1ccc(Oc2cc(C)nc(SC)n2)cc1`, “inactive”; with `Cc1ccc(/C=N/NC(=O)C2COc3ccccc3O2)s1` (stereo not drawn), “inactive”. With `COc1ccccc1CSc1nnc(-c2ccccc2)o1` the entry was “inactive”; with `COc1ccc2c(COC(=O)c3cccc(S(=O)(=O)NCC(C)C)c3)cc(=O)oc2c1`, “inactive”. With `O=C(Cc1ccccc1)c1nnc(-c2ccccc2)o1` the entry was “inactive”. For `COc1ccccc1OCC(=O)NNC(=O)c1ccoc1C`, the call was inactive. With `Cc1ccc(CCC(=O)Nc2ncc(Cc3cc(Cl)ccc3Cl)s2)o1` the entry was “inactive”; with `CC(=O)N1CCC(=O)c2cc3ccccc3cc21`, “inactive”.

On to `Cc1cc(C)nc(/N=C(\N)Nc2ccc(OCc3ccccc3)cc2)n1`, for which the result was inactive. As for `CCOC(=O)COc1cccc2c(=O)n(CC(=O)NCc3ccccc3)ccc12`, the entry is “inactive”; as for `CCOc1ccc(NC(=O)c2cc(OC)nc3ccccc23)cc1`, “inactive”; as for `CCC1=Nc2cc(C(=O)NCCCOC)ccc2Sc2ccccc21`, “inactive”.

For `CCCNS(=O)(=O)c1cccc(C(=O)OCc2cc(=O)oc3cc(OC)ccc23)c1`, the result was inactive.

Consider `Cc1cc(NC(=O)CSc2nc(-c3ccco3)cc(C(F)(F)F)n2)no1`, for which the result was inactive. With `Cc1ccc(C(=O)c2cc([N+](=O)[O-])ccc2N2CCOCC2)cc1C` the entry was “inactive”; with `COc1ccc(-c2nnc(SCc3ccccc3)o2)cc1`, “inactive”; with `Cc1cnc(NC(=O)c2cc(S(=O)(=O)N(C)C)ccc2N2CCCC2)s1`, “inactive”. As for `COc1cccc(N2CCN(C(=O)c3ccc(CS(=O)c4ccc(C)cc4)o3)CC2)c1` (stereo not drawn), the entry is “inactive”; as for `Cc1ccc(Oc2ccc(S(=O)(=O)N3CCOCC3)cc2C(N)=O)c(-n2nc3ccccc3n2)c1`, “inactive”. As for `O=C(N/N=C/c1ccc(Cl)cc1)c1sccc1OCc1ccc(F)cc1`, the entry is “inactive”; as for `CCN(CC)CCC(=O)Nc1cccc2c1C(=O)c1ccccc1C2=O`, “inactive”. As for `Cc1[nH][nH]c(=O)c1C(c1ccc(-c2ccc(Cl)c(Cl)c2)o1)c1c(C)[nH][nH]c1=O`, the outcome was inactive. Take `COC(=O)c1cn(C(=O)c2ccc(OC)cc2)c2ccccc12`: the compound was called inactive.

As for `COc1ccccc1-c1nnc(SCc2ccccc2)o1`, the outcome was inactive. Take `COc1cc(-c2nnc(SCC3(c4ccc(Br)cc4)OCCO3)o2)cc(OC)c1OC`: the compound was classed as inactive. On to `CCOc1ccc(S(=O)(=O)NCc2ccccn2)cc1NC(=O)c1ccccc1F`, for which the result was inactive. With `Brc1ccc(CSc2nnc(-c3ccccc3)o2)cc1` the entry was “inactive”; with `COc1cc(Nc2c3c(nc4ccccc24)CCCC3)cc(OC)c1OC`, “inactive”; with `Cc1cccc(C)c1OCCNC(=O)C(=O)NCc1ccco1`, “inactive”.

Regarding `CCn1c2ccccc2c2cc(NC(=O)c3cc(OC)c(OC)c(OC)c3)ccc21`, the compound was called inactive. As for `CCN(CC)CCCNc1nc2cc(OC)c(OC)cc2c2nc(-c3ccccc3)nn12`, the entry is “inactive”; as for `Cc1cc(C)cc(C(=O)N2CC(=O)Nc3ccccc32)c1`, “inactive”. As for `Cc1cc(=O)[nH]c(N/N=C/c2cc(C)n(CC(F)(F)F)c2C)n1`, the entry is “inactive”. As for `COc1ccc(NC(=O)C(=O)c2cn(CC(=O)N3CCCC3)c3ccccc23)cc1`, the entry is “inactive”; as for `C/C(=N\NC(=O)c1c([N+](=O)[O-])c(C)nn1C)c1ccc(NC(=O)C2CCCC2)cc1`, “inactive”.
